Measurements published in the supplement of paper PMC12819154, “High-throughput peptide-centric local stability assay extends protein–ligand identification to membrane proteins, tissues and bacteria” (Nature Structural & Molecular Biology, 2025).

Biological target: T1, UniProt P76038
T1 sequence (whole entry): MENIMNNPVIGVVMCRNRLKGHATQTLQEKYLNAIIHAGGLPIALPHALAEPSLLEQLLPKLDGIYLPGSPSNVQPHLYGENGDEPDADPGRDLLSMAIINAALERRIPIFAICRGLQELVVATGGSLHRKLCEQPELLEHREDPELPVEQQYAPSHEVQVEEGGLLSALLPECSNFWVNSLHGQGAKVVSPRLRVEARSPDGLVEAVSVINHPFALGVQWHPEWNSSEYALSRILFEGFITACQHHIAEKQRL
Test: log2 fold change of tryptic peptide abundance, ligand vs vehicle (limited proteolysis) (log2 ratio); higher = more trypsin-susceptible (destabilized)
Conditions: peptide sequence: GLQELVVATGGSLHRK; peptide start residue: 116; ligand concentration: 5 mM; sample: E. coli desalted lysate; replicate design: treated before aliquoting
Experimental: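 HT-PELSA: desalted E. coli K-12 BW25113 lysate (with 12 mM MgCl2) incubated with 5 mM ATP (pH 7) or water for 30 min at 25 C, then a 4 min trypsin pulse at 22 C. Peptides were quantified by DIA-MS (4 replicates). Value is the peptide log2 fold change (treated/control); negative = stabilized. Scale: negative = ligand-stabilized region.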
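Further: lysate desalted by size exclusion to strip endogenous ATP, peptide intensities built from DIA-NN precursor signals, and peptides missing any value discarded before comparison.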

SMILES | log2 fold change
Nc1ncnc2c1ncn2[C@@H]1O[C@H](COP(=O)(O)OP(=O)(O)OP(=O)(O)O)[C@@H](O)[C@H]1O [adenosine 5'-triphosphate] | 1.55
